# Screening results deposited in PubChem by several laboratories.
# Only some compounds are listed: those with a hit (about 4.1% of all), similar ones and a draw of the others.
# hgDAF12 agonist: agonists of H. glycines DAF-12 nuclear receptor. HEK293 GAL4-hgDAF12 UAS-luciferase reporter, agonist luminescence; normalized to butyrate control. activation, % at 6.8 µM. actives 1.8% (n = 370,000);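 active means activation above a cutoff set at the mean of all screened compounds plus 3 SD, cut at about 10% in these data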;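 further: 0% = DMSO wells and 100% = sodium butyrate wells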
# ssDAF12 agonist: activators of S. stercoralis DAF-12 nuclear receptor. actives 1% (n = 370,000). activation, % at 6.8 µM. AID 652126. HEK293 ssDAF-12/GRIP1 lit1-tk-luc reporter, luminescence; % of 3 µM dafachronic acid response;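 active means activation above the mean over all tested compounds plus 3 SD, cut at about 0.9% in these data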;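 further: 0% = DMSO-only wells and 100% = 3 µM delta7-dafachronic acid wells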
# DAX1 inh-1: DAX1 (NR0B1) inhibition, primary screen. HEK293T StAR-luciferase reporter, SF-1/DAX-1 repression relief. inhibition, % at 6.8 µM. actives 1.1% (n = 370,000). AID 652010;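 active means inhibition above the mean over all tested compounds plus 3 SD, cut at about 3.6% in these data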;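 further: 0% = DAX-1 cells with DMSO and 100% = cells lacking DAX-1 with DMSO; higher inhibition means more luminescence from relief of DAX-1 repression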
# PolyA inhibitor: yeast polyadenylation inhibition; S. cerevisiae SKY197-pL101 polyadenylation reporter, beta-gal luminescence; efflux-impaired pdr1/pdr3 knockout yeast; score 100 = 6 SD above DMSO; activity score, % at 12 µM; actives 0.02% (n = 300,000);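 active means lowest replicate activity score at least 50, where 100 means six control SD above control mean; inconclusive means lowest score under 50 but half or more replicates reach 50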;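 further: yeast exposed to compound for 9 h at 30 °C; higher score means more reporter readthrough which indicates perturbed polyadenylation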
# DAX1 inh-2: inhibits human nuclear receptor DAX1; AID 504766; HEK293 Gal4-DAX1 luciferase reporter, luminescence; inhibition, % at 6.75 µM; P51843; actives 0.99% (n = 340,000);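 active means inhibition above the mean over all tested compounds plus 3 SD, cut at about 4.2% in these data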;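 further: 0% = DAX1-transfected cells with DMSO and 100% = empty-vector control cells with DMSO; inhibition shows as a rise in luminescence from relieved DAX1 repression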
# Target sequence (P51843 207-470 limits assumed): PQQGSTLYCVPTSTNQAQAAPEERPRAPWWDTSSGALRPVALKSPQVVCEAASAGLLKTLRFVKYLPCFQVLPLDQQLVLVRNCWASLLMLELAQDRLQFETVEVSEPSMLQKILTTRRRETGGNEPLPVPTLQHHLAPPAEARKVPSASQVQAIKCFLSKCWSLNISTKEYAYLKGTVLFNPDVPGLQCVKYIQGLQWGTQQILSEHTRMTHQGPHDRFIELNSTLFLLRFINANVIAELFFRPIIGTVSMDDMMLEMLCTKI
# hcDAF12 agonist: activates DAF-12 receptor from parasite H. contortus; HEK293 hcDAF-12 lit1-tk-luc reporter, luminescence; 0% DMSO, 100% Δ7-dafachronic acid; activation, % at 6.8 µM; actives 1.4% (n = 370,000);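 active means activation above the mean of all tested compounds plus 3 SD, cut at about 5.5% in these data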;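 further: 100% = response to 3 µM Δ7-dafachronic acid high control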
# hgDAF12 conf: hgDAF-12 agonism, confirmation assay | activation, % at 6.8 µM | shares compounds with hgDAF12 agonist | HEK293 GAL4-hgDAF12 luciferase reporter, agonist mode; percent of butyrate response | AID 743050 | actives 80% (n = 3,300);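 active means mean activation over triplicate wells above the hit cutoff derived from the earlier primary screen, cut at about 11% in these data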;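 further: 0% = DMSO low control and 100% = 2 mM sodium butyrate high control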
# LXRb DAF12 ctr: activates human LXR-beta, counter-screen for DAF-12 agonists; shares compounds with hgDAF12 agonist; HEK293 Gal4-LXR luciferase reporter, 24 h; activation, % at 6.8 µM; 3,300 tested, under 10 active; AID 743051;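 active means mean activation of the triplicate above a set limit carried over from the primary screen, none filed active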
# * = called active by the depositor; ? = inconclusive; · = no result shown.
SMILES,hgDAF12 agonist,ssDAF12 agonist,DAX1 inh-1,PolyA inhibitor,DAX1 inh-2,hcDAF12 agonist,hgDAF12 conf,LXRb DAF12 ctr
CCCCOc1ccc(C(=O)NC2CCCCN(C)C2=O)cc1 (centres undefined),6,-1,-1,·,·,-1,·,·
O=C(COc1ccc(F)cc1)c1ccc2c(c1)CCCC2,14*,0,2,-8,1,2,13*,1
Cc1ccnc(SCc2cc(=O)c(OC(=O)c3ccc(C)c([N+](=O)[O-])c3)co2)n1,0,-1,·,·,·,-1,·,·
CC(C)C(=O)Nc1nc2cc3c(cc2s1)OCCO3,13*,-1,1,23,-3,4,7,1
CC1(C)CC(=O)N(CC(=O)N2CCN(c3cccc(C(F)(F)F)c3)CC2)c2ccccc2S1(=O)=O,-2,-2,-1,·,·,-2,·,·
O=C(CNC(=O)c1ccccc1)OC1CCCCC1,16*,-1,3,-4,2,3,18*,1
S=C(NCCc1cccc(Cl)c1)NC1CCCCC1,14*,0,3,-8,2,4,11*,0
COc1ccc(C(CC(=O)Nc2cc([N+](=O)[O-])ccc2OC)c2ccccc2)cc1 (centres undefined),1,-2,-1,-4,0,-2,·,·
COCC(=O)N1CCC(C(=O)NC2CCCc3ccccc32)CC1 (centres undefined),0,-1,0,·,·,6,·,·
O=C(CN1C(=O)C(=O)N(C2CCCC2)C1=O)NCCc1ccc(F)cc1,0,-1,-1,·,-1,0,·,·
Cc1[nH]c(=O)c(C#N)c(C)c1CCC(=O)NCc1ccc(Cl)cc1,1,-1,1,8,-1,0,·,·
CC(C)c1ccc(NC(=O)CN2C(=O)COc3ccc(S(=O)(=O)N4CCOCC4)cc32)cc1,1,-1,0,13,1,-1,·,·
CCCCN1C(=O)C(=O)N(c2ccccc2)C1=S,16*,0,4.1*,-8,2,4,14*,1
Cc1cc(N2CCN(CC(C)(C)O)C[C@H]2C)ccc1N1CCN(Cc2ccccc2)[C@@H](C)C1,-4,-1,-2,·,·,3,·,·
CSc1cccc(NC(=O)c2cnn3ccccc23)c1,18*,1.7*,2,-11,2,5,20*,1
Cc1cccc2sc(NNC(=O)C3=COCCO3)nc12,3,-1,0,27,3,2,·,·
COC(=O)C1=C(C)N(CC(C)C)C(=S)NC1c1ccc(Cl)cc1 (centres undefined),-1,-1,-1,·,·,1,·,·
CCC(=O)Nc1ccc2c(c1)C(=O)c1ccccc1C2=O,13*,1,3.8*,-27,2,6.4*,16*,1
Cc1ccn(-c2ccc(NC(=O)c3cccs3)cc2)n1,17*,0,3,-10,0,5,17*,1
CC(C)=CC(=O)Nc1ccc(Cl)cc1,19*,1.7*,3,23,1,2,12*,1
CC(=O)N(C)C[C@@H]1OCc2ccccc2-c2c(n(C)c3ccccc23)C(=O)N([C@@H](C)CO)C[C@@H]1C,-3,-1,-1,·,·,0,·,·
CC(=O)Nc1ccc(/C(N=Nc2ccccc2)=N/N=C(N)N)cc1,13*,1.6*,3,·,4.5*,5,16*,1
Cn1c(=O)[nH]c(=O)c2c1nc(SCC(O)CCl)n2Cc1ccccc1 (centres undefined),-2,-2,0,-14,0,-1,·,·
CCOC(=O)[C@@]12CCCC=C1N(CCc1ccc(Cl)cc1)C(=O)[C@H]2CC(=O)N1CCOCC1,-6,-2,-3,·,·,-5,·,·
Cc1ccc(OCCNC(=O)c2ccc(COc3ccccc3)o2)cc1,0,0,2,1,1,-2,·,·
SMILES,hgDAF12 agonist,ssDAF12 agonist,DAX1 inh-1,PolyA inhibitor,DAX1 inh-2,hcDAF12 agonist,hgDAF12 conf,LXRb DAF12 ctr
Oc1ccccc1-c1nnc(COc2ccccc2)o1,14*,0,1,-8,2,2,8,0
Cc1cc2c([nH]c3ccccc32)c2c1OC(C)(C)C=C2,14*,1.1*,4.2*,-5,5.0*,2,11*,0
COC(=O)[C@]12C[C@H](CC(=O)NCc3ccc(OC)c(OC)c3)C(=O)N(Cc3ccc4c(c3)OCO4)C1=C[C@H](C(C)C)O[C@@H]2C1CC1,0,-1,0,·,·,1,·,·
CC(C)(C)NC(=S)NCCc1ccccc1,14*,1,3,13,3,5,11*,0
CC(=O)Oc1ccc2occ(C(=O)c3cccs3)c2c1,14*,-1,3,-14,0,4,11*,0
CCOc1ccc(C(=O)Nc2ccc3[nH]ncc3c2)cc1,16*,0,2,7,-2,5,15*,1
Cc1ccc(Cc2c(-c3ccc(F)cc3)nc3ccc(Cl)cn23)cc1,3,1,2,·,3,1,·,·
O=C(NCC1CCCO1)c1sc2ccccc2c1Cl (centres undefined),14*,-1,3,-12,2,3,10,0
C=CCNc1nc(NCc2ccc(N(C)C)cc2)c2sc(-c3ccccc3)cc2n1,15*,0,4.5*,·,·,2,10,0
O=C1NC(=Nc2ccccc2)S/C1=C/c1cccs1,15*,0,1,11,3,3,10,0
CCn1c(O)c(C=Nc2ccccc2)sc1=S,16*,0.9*,3,-25,·,3,18*,1
O=C(N/N=C/c1ccc(Br)cc1)c1ccc(Br)o1,14*,0,3,27,3,4,15*,1
Cc1ccc(NC2=Nc3ccccc3CC2)cc1,14*,1,2,14,0,6.3*,17*,1
O=C(Nc1ccc(N2CCOCC2)cc1)c1ccncc1,3,0,0,-3,1,1,·,·
C(=N\N=C\c1cccs1)/c1cccs1,14*,-1,3.9*,2,2,5,15*,1
N#Cc1c(NC(=O)c2ccccc2)sc2c1CCC2,16*,1,0,-7,-1,5.7*,23*,1
CCCNC(=O)c1cc(-c2ccco2)on1,47*,-1,0,?,2,4,37*,0
COc1ccc(-n2nnc3c(=O)n(CC(=O)N4CCCc5ccccc54)cnc32)cc1,-2,0,-1,-11,0,1,·,·
Cc1ccc(C(=O)Nc2nnc(C)s2)cc1,16*,0,4.3*,-3,·,6,12*,1
